Source: paper PMC4336329 (PLoS ONE, 2015)
About 14,000 (4.5%) of roughly 310,000 compounds showed an effect of 50% or more. Effects have a minus sign here. For the sample, strong results were picked, then their nearest neighbours and some compounds at random.

Target: human ether-à-go-go-related gene (hERG) potassium channel (human, UniProt Q12809)
Experiment: primary screen, population patch clamp on CHO cells stably expressing hERG; higher = less effect of the substance
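Further: peak tail current of the secondary pulse compared with the same well before compound.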

Sequence of human ether-à-go-go-related gene (hERG) potassium channel (Q12809 whole entry, looked up): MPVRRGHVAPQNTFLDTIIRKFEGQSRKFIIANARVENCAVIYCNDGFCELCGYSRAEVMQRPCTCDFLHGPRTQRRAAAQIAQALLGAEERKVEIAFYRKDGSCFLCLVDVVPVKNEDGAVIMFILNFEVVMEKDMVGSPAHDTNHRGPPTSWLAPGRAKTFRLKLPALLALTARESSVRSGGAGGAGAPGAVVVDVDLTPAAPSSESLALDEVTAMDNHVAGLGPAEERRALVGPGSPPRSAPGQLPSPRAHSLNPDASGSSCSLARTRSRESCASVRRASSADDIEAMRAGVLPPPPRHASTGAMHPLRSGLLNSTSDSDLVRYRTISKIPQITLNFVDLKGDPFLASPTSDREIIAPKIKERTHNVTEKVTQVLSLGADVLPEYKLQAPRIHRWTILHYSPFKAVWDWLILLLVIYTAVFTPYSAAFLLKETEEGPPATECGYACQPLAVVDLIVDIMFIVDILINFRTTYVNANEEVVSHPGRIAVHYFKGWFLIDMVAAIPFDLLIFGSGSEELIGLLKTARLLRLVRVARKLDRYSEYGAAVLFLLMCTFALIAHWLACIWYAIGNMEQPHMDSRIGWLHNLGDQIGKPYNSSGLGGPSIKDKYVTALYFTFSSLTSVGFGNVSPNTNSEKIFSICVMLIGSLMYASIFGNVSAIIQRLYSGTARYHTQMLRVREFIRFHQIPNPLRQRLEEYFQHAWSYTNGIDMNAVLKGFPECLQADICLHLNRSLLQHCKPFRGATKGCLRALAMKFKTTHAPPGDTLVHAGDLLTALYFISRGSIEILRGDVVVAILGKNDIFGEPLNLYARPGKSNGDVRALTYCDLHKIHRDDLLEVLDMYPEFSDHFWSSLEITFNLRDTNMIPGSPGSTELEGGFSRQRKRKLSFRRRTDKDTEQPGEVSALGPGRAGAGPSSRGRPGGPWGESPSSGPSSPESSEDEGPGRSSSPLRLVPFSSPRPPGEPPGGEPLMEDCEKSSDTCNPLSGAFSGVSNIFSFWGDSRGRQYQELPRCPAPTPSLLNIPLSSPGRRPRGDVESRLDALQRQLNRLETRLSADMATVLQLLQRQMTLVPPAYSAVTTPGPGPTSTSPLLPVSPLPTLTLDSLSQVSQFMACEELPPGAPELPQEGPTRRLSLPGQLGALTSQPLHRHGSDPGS

Row | Compound | hERG current change (%, negative = inhibition) at 10uM
1 | COc1cccc(S(=O)(=O)N2CCN(Cc3ccc4c(c3)OCO4)CC2)c1 | -24.4%
2 | COc1cccc2sc(N(CCCN(C)C)C(=O)c3sc4ccccc4c3Cl)nc12.Cl | -24.6%
3 | CC(C)(/C=N/O)/[N+]([O-])=C/c1ccccc1 | 20.1%
4 | COc1cccc(NC(=O)N2CCCC2C(=O)NC2CC2)c1 (centres unmarked) | 3.61%
5 | CCn1c(COc2ccc(=O)n(-c3ccccc3)n2)nnc1SCc1cccc(OC)c1 | -39.1%
6 | O=C(OCCN(CCOC(=O)c1ccncc1)S(=O)(=O)c1cccs1)c1ccncc1 | -77.3%
7 | O=C(NNS(=O)(=O)c1ccccc1[N+](=O)[O-])c1cc2ccccc2cc1O | -10.9%
8 | Fc1ccc(-n2c(Cc3ccccc3)nnc2SCc2nc(-c3ccc(Cl)cc3)no2)cc1 | -1.6%
9 | O=C(Cn1c(=O)oc2ccccc21)N1CCCC1 | 14.4%
10 | O=C(Nc1ccc(N2CCCC2)c(Cl)c1)c1ccc(Br)o1 | -7.29%
11 | CCOc1ccc2oc(C(=O)O)c(C)c2c1 | 4.62%
12 | CCC(C)n1c(-c2cc(OC)c(OC)c(OC)c2)nc2nc3ccccc3nc21 (centres unmarked) | -50.9%
13 | COc1ccc(C(=O)Nc2ccc(N3CCN(C)CC3)cc2)cc1[N+](=O)[O-] | -38.5%
14 | Cc1cccc(N(C(=O)CNC(=O)c2cccs2)C(C(=O)NC2CCCC2)c2cccnc2)c1 (centres unmarked) | 1.66%
15 | CCOC(=O)C1(CCCc2ccccc2)CCN(C(=O)C2CCCN(C(N)=O)C2)CC1 (centres unmarked) | -72.4%
16 | CN1CCN(c2nc3c(c(=O)[nH]c(=O)n3C)n2Cc2cccc3ccccc23)CC1 | -27.6%
17 | COCCNC(=O)Cn1nc(-c2ccc(C)cc2)ccc1=O | 8.83%
18 | Cc1cc(F)ccc1S(=O)(=O)N1CCCCC1CCNC(=O)C(=O)NCc1ccccn1 (centres unmarked) | -61.4%
19 | NC(=O)N/N=C/c1ccccc1OCC(=O)NCc1ccccc1 | -3.76%
20 | Cc1ccc(S(=O)(=O)N2CCC(=O)N(C(COCc3ccccc3)C(C)C)CC2)cc1 (centres unmarked) | -23.2%
21 | CCCNC(=O)/C(C#N)=C1\N=C(NC(=O)c2ccco2)c2ccccc21 | -44.6%

Row | Compound | hERG current change (%, negative = inhibition) at 10uM
22 | CCCCCCNS(=O)(=O)c1ccc(NC(=O)C2CCCO2)cc1 (centres unmarked) | -21.8%
23 | CCCn1c(C(CO)Nc2nc(C)cs2)nc2ccccc21 (centres unmarked) | -5.83%
24 | c1ccc(Cn2cc(-c3ccccc3)cn2)cc1 | -2.61%
25 | O=C(COc1ccc2oc(-c3ccccc3)cc(=O)c2c1)Nc1ccccc1 | -2.43%
26 | CCOc1ccc(CN2CCN(Cc3c[nH]c4ccccc34)CC2)cc1.O=C(O)C(=O)O | -84.4%
27 | CC(=O)Nc1cccc(NC(=O)c2ccco2)c1 | -4.69%
28 | Cc1ccc(S(=O)(=O)NCc2ccccc2)cc1C(=O)N(C)Cc1ccc(F)cc1 | 5.11%
29 | Cc1ccccc1-c1nc(CN2CCC(C(=O)NCc3ccco3)CC2)c(C)o1 | -73.6%
30 | O=C(Nc1cccc(NC(=O)c2ccccc2Cl)c1)c1cccs1 | 2.54%
31 | CC(C)C(=O)Nc1ccc2c(c1)nc(CCN1CCCCC1)n2C | -0.778%
32 | COc1cc(CSc2nnnn2-c2ccc(C)cc2)cc(OC)c1OC | 8.81%
33 | CCCCN(CC)CCNC(=O)c1cn(C)c(=O)c2c1c1ccccc1n2C | -24.6%
34 | C/C(=N\NC(=O)C1CC1)c1cccs1 | 9.16%
35 | CCN(CC)S(=O)(=O)c1cccc(NC(=O)c2cccc(S(=O)(=O)N3CCCC3)c2)c1 | -80.8%
36 | O=C(NCc1cccnc1)NC1CC(=O)N(c2ccc3c(c2)OCCO3)C1 (centres unmarked) | -0.536%
37 | Cc1ccc(C(=O)OCC(=O)Nc2cccc(S(=O)(=O)N3CCOCC3)c2)o1 | -53.1%
38 | COCCn1c(=O)[nH]c2cc(C(=O)NCC3CCCO3)ccc2c1=O (centres unmarked) | -7.76%
39 | O=C(CN1CCN(c2ccccc2O)CC1)NC(=O)NC1CCCC1 | -0.609%
40 | CCCC(c1nnnn1Cc1cccs1)N1CCN(C2CCCC2)CC1.Cl (centres unmarked) | -29%
41 | Cc1ccc(-n2c(SCC(=O)NCc3ccco3)nnc2-c2cccnc2)cc1 | -60.8%
